# Source: the supplement of paper PMC12645437, “Orthogonal IMiD-Degron Pairs Induce Selective Protein Degradation in Cells” (ACS Chemical Biology, 2025)
# Over roughly 8,300 sequences, “log2 fold change of degron read counts, EGFP-low vs EGFP+ sorted cells (limma voom), compound-induced degradation” has its median near -1.1; the highest 2% begin near 3.2. For the sample, the highest values were picked, then their nearest neighbours and some sequences at random.
# T1: CRBN, Q96SW2
# T1 chain: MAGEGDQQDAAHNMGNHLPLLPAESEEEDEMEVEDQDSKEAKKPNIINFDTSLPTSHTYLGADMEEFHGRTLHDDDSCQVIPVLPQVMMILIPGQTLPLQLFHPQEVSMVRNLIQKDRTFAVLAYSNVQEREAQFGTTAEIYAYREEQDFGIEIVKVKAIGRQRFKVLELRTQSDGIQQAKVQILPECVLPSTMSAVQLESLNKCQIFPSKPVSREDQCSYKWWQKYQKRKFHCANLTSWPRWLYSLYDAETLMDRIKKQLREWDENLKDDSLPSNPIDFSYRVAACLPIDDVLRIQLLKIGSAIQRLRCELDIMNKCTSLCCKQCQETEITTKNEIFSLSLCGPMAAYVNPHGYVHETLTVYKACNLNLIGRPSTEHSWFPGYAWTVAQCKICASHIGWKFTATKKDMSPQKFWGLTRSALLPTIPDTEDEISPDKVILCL
# Biological target: T1, CRBN, Q96SW2
# Assay: log2 fold change of degron read counts, EGFP-low vs EGFP+ sorted cells (limma voom), compound-induced degradation; higher = more compound-induced degradation of the degron-EGFP fusion; degrons are variants of IKZF1/3 zinc finger 2; compound dose not given here
# Settings: Jurkat, 18 h
# [1] = compound: compound 19 (5-tert-butyl-thalidomide)
# [2] = compound: compound 22 (5-morpholino-thalidomide)
# [3] = compound: compound 33 (diphenyl IMiD analogue)
# 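Further: pooled lentiviral library of zinc finger degron-EGFP fusions in mCherry-positive Jurkat cells, FACS-sorted after compound exposure, with degron abundance counted by next-generation sequencing.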
Sequence,log2 fold change of degron read counts [1],log2 fold change of degron read counts [2],log2 fold change of degron read counts [3],log2 fold change of degron read counts (compound: thalidomide)
"FRCEVCGANFTQKGNLLRHIKL [46F_47R_49E_50V_52G_53A_54N_55F_67L_, Q9UKT9]",-1.19,-1.18,1.07,0.852
"FHCPVCGADFTQKGNLLRHIKL [46F_47H_49P_50V_52G_53A_54D_55F_67L_, Q9UKT9]",-0.685,-1.25,0.492,-1.46
"FVCPICGRNFTQKGNLLRHIKL [46F_47V_49P_50I_52G_53R_54N_55F_67L_, Q9UKT9]",-1.5,0.0165,-0.308,1.47
"FDCNICGAGFTQKGNLLRHIKL [46F_47D_49N_50I_52G_53A_54G_55F_67L_, Q9UKT9]",-0.56,-1.59,-0.734,-0.131
"FGCNQCGRQFTQKGNLLRHIKL [46F_47G_49N_50Q_52G_53R_54Q_55F_67L_, Q9UKT9]",-1.78,-3.61,-1.87,-1.99
"FECNQCGAQFTQKGNLLRHIKL [46F_47E_49N_50Q_52G_53A_54Q_55F_67L_, Q9UKT9]",-3.22,-3.17,-2.23,-1.78
"FVCEVCGAVFTQKGNLLRHIKL [46F_47V_49E_50V_52G_53A_54V_55F_67L_, Q9UKT9]",-0.567,1.18,2.1,2.01
"FKCEVCGAVFTQKGNLLRHIKL [46F_47K_49E_50V_52G_53A_54V_55F_67L_, Q9UKT9]",-2.3,-3.46,-2.84,-1.47
"FLCEVCGAVFTQKGNLLRHIKL [46F_47L_49E_50V_52G_53A_54V_55F_67L_, Q9UKT9]",-1.19,-1.32,0.896,1.47
"FSCEVCGAVFTQKGNLLRHIKL [46F_47S_49E_50V_52G_53A_54V_55F_67L_, Q9UKT9]",2.19,1.99,2.31,0.741
"FWCEVCGAVFTQKGNLLRHIKL [46F_47W_49E_50V_52G_53A_54V_55F_67L_, Q9UKT9]",2.83,3.43,2.51,0.594
"FDCEVCGAVFTQKGNLLRHIKL [46F_47D_49E_50V_52G_53A_54V_55F_67L_, Q9UKT9]",-0.0916,-0.965,0.432,0.0687
"FACEVCGAVFTQKGNLLRHIKL [46F_47A_49E_50V_52G_53A_54V_55F_67L_, Q9UKT9]",3.24,2.04,1.3,0.155
"FHCEVCGAVFTQKGNLLRHIKL [46F_47H_49E_50V_52G_53A_54V_55F_67L_, Q9UKT9]",0.991,1.24,1.22,-0.292
"FQCEVCGAVFTQKGNLLRHIKL [46F_47Q_49E_50V_52G_53A_54V_55F_67L_, Q9UKT9]",-0.43,2.76,2.39,3.71
"FTCEVCGAVFTQKGNLLRHIKL [46F_47T_49E_50V_52G_53A_54V_55F_67L_, Q9UKT9]",-0.209,1.43,1.81,2.36
"FFCEVCGAVFTQKGNLLRHIKL [46F_47F_49E_50V_52G_53A_54V_55F_67L_, Q9UKT9]",2.87,3.44,1.92,1.04
"FCCEVCGAVFTQKGNLLRHIKL [46F_47C_49E_50V_52G_53A_54V_55F_67L_, Q9UKT9]",1.18,1.8,2.68,1.79
